According to PubChem BioAssay AID504850 (National Center for Advancing Translational Sciences (NCATS), 2011):
In all, about 2,300 compounds went through this assay and about 1,200 (52%) were called active. Inconclusive results (about 34%) are left out. The call rests on the fitted dose curve; in most records, active means well fitted inhibition curve with a large enough effect; inconclusive means small, poorly fitted or top-dose-only effect, or effect the other way; inactive means no such curve, though single readings can be large or run the other way. The set was probably picked from earlier hits. This is one part of the list.

assay: Confirmation screen for delayed death inhibitors of the malarial parasite plastid, 48 hour incubation; further: nearly all actives have a fitted effect of over 65% in size; settings: P. falciparum-infected erythrocytes, luciferase growth; series mostly up to 28.7 µM
In short: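 Erythrocytes infected with luciferase-expressing P. falciparum (2% hematocrit, 0.1% parasitemia) incubated with compounds 48 hours at 37 C, 5% CO2, in RPMI/Albumax. Growth inhibition scored as reduced luminescence after detection reagent.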
Potency means the concentration at half of the fitted maximal effect.

SMILES | Potency
CC1(C)COC(/C=C/c2cccc([N+](=O)[O-])c2)=N1 | 14.1 µM (active)
CCOc1ccc(S(=O)(=O)N2CCOCC2)cc1NC(=O)CN1C(=O)NC(CC)(c2ccccc2)C1=O (stereo unspecified) | 12.6 µM (active)
CCCn1cc(S(=O)(=O)c2ccc(Cl)cc2)c(=O)c2cc(OC)ccc21 | 12.6 µM (active)
O=C(Nc1ccc(N2CCN(C(=O)c3ccco3)CC2)cc1)c1ccc(F)cc1 | 11.2 µM (active)
Cc1noc(C)c1C(=O)Nc1nc(-c2ccc(F)cc2)cs1 | inactive
O=C(CCC1CCCCC1)NCCN1C2=NC[C@H](Cc3ccccc3)N2C[C@H]1Cc1ccc(O)cc1 | 11.2 µM (active)
COc1ccc(C)cc1NC(=O)CSCc1ccccc1C | 12.6 µM (active)
CCOC(=O)c1c(CS(=O)(=O)c2ccccc2)n(C)c2cc(Br)c(O)cc12 | 12.6 µM (active)
CC(C)C[C@@H](NC(=O)[C@H](Cc1ccccc1)NC(=O)c1cnccn1)B(O)O | 0.178 µM (active)
COc1cccc2sc(NNC(=O)c3nc4ccccc4s3)nc12 | 15.8 µM (active)
COc1ccc(NC(=O)CN(c2ccc(F)cc2)S(=O)(=O)c2ccccc2)c(OC)c1 | 15.8 µM (active)
CCn1c(Cc2ccccc2)nnc1SCC(=O)Nc1nc(C)cs1 | 12.6 µM (active)
COC(=O)c1c(-n2c(C)cc(C=O)c2C)sc2c1CCCC2 | 14.1 µM (active)
COC(=O)c1cc(NC(=O)CN2CCc3cc4c(cc3C2)OCCCO4)cc(C(=O)OC)c1 | 12.6 µM (active)
COc1ccc(-n2c(C)cc(C(=O)COC(=O)Cc3n[nH]c(=O)c4ccccc34)c2C)cc1 | 5.62 µM (active)
Cc1cc(=O)nc2c3ccccc3n(CC(=O)NCCC3=CCCCC3)n12 | 12.6 µM (active)
O=C(Nc1nnc(SCC(=O)N2CCCC2)s1)C1CC(=O)N(c2ccc(F)cc2)C1 (stereo unspecified) | 11.2 µM (active)
O=C(Nc1ccc(S(=O)(=O)N2CCOCC2)cc1)c1ccc([N+](=O)[O-])o1 | 3.16 µM (active)
COC(=O)c1ccc(C2N=C(c3cccs3)CC(c3ccccc3O)N2)cc1 (stereo unspecified) | 8.91 µM (active)
COc1ccc(-c2nc3c(c(=O)c4ccccc4n3C)c(=O)n2Cc2ccccc2)cc1 | 10 µM (active)
CCC(C(=O)Nc1sc(C(N)=O)c(C)c1C(=O)OC)c1ccccc1 (stereo unspecified) | 12.6 µM (active)

SMILES | Potency
COC(=O)c1cn(C)c2ccc(S(=O)(=O)N3CCCC3)cc2c1=O | inactive
O=C(CSc1nnc(COc2ccccc2)n1-c1ccccc1)c1cccs1 | 14.1 µM (active)
CN(C)c1ccc(CNc2ncnc3sccc23)cc1 | inactive
COCCNCC(=O)NC12CC3CC(CC(C3)C1)C2 | inactive
C[C@@H]1c2cccc(O)c2C(O)=C2C(=O)[C@@]3(O)C(O)=C(C(N)=O)C(=O)[C@@H](N(C)C)[C@@H]3[C@@H](O)[C@@H]21 | 4.47 µM (active)
O=C(Nc1ccccc1F)c1ccc(CN2CCN(c3ccccc3)CC2)cc1 | inactive
NC(=S)Nn1c(-c2ccccc2)nc2ccccc2c1=O | inactive
CCc1ccc(OCCNC(=O)c2ccccc2SCc2ccccc2)cc1 | 14.1 µM (active)
O=C(Nc1ccccc1SCC1CSc2nc3ccccc3c(=O)n21)c1ccccc1Cl (stereo unspecified) | 11.2 µM (active)
Cc1nc([N+](=O)[O-])c(Br)n1CC(=O)c1ccc(F)cc1 | 12.6 µM (active)
COc1ccc2cc3cc(C(=O)Nc4ccc5c(c4)OCO5)oc3nc2c1 | 5.01 µM (active)
COc1cc(/C=C/C(=O)c2ccc(Cl)s2)cc(OC)c1O | 14.1 µM (active)
C/C(=C\C(=O)OCCCCCCCCC(=O)O)C[C@@H]1OC[C@H](C[C@@H]2O[C@H]2[C@@H](C)[C@H](C)O)[C@@H](O)[C@H]1O | 1.12 µM (active)
Cc1[nH]c2ccccc2c(=O)c1C(=O)/C=C/c1ccccc1 | 6.31 µM (active)
Cc1ccc(C)c(-c2cc(C(=O)Nc3nccs3)c3ccccc3n2)c1 | 4.47 µM (active)
COC(=O)COc1ccc(S(=O)(=O)NCCC2=CCCCC2)cc1Cl | inactive
C=CCNC(=O)c1onc(CSc2ccc(Cl)cc2)c1C(=O)O | inactive
CCOCCCNC(=S)N1CCN(c2nc(-c3ccccc3)cs2)CC1 | 11.2 µM (active)
Cc1cc(OCCN2CCN(S(=O)(=O)c3ccccc3F)CC2)ccc1C(C)C | inactive
O=S(=O)(c1cccs1)N1CCC(CO)(Cc2cccc(F)c2)CC1 | inactive
O=C(C1CCC1)N1CCc2cc(S(=O)(=O)NCc3ccco3)ccc21 | inactive

SMILES | Potency
O=C(Cc1cccs1)NCCc1ccc(Cl)cc1 | 4.47 µM (active)
CCOC(=O)c1c(-c2cccc(C)c2)csc1NC(=O)c1c(-c2ccccc2)noc1C | 11.2 µM (active)
CCCCCCC1C(C#N)=C(N)OC2=C1C(=O)CCC2 (stereo unspecified) | inactive
NC1=NC[C@@H](Cc2ccc(O)cc2)N1CCc1cccc(F)c1 | 10 µM (active)
CCN1CCN(c2ccc(NC(=O)c3ccc([N+](=O)[O-])o3)cc2Cl)CC1 | 7.94 µM (active)
CCN(CC)c1ccc(/C=C/c2cccc[n+]2C)c(OC)c1 | 1.12 µM (active)
COc1ccccc1-c1coc2cc(OC(=O)N3CCOCC3)ccc2c1=O | inactive
COc1ccc(-n2nc(C#N)c(Cl)cc2=O)cc1 | inactive
CC1CCCCN1C(=O)COC(=O)c1cccc(NS(=O)(=O)c2ccccc2)c1 (stereo unspecified) | inactive
CCN1CCC(Nc2ccnc3cc(Cl)ccc23)CC1 | 0.126 µM (active)
CC(C)C[C@H](NC(=O)c1nc[nH]c1C(=O)N(C)Cc1ccccc1)C(=O)OC(C)(C)C | 11.2 µM (active)
COCCN(C(=S)Nc1ccc(OC)c(Cl)c1)C1CCN(C(C)C)CC1 | 14.1 µM (active)
CC(C)NC(=O)c1onc(CSc2cccc3ccccc23)c1C(=O)O | inactive
CC(CN1CCC(n2nccc2NC(=O)c2ccccc2Cl)CC1)c1ccccc1 (stereo unspecified) | 15.8 µM (active)
CC1(C)CC(=O)C2=C(C1)OC1=C(C(=O)CC(C)(C)C1)C2c1ccc(O)cc1O | 7.08 µM (active)
Cc1nc(-c2ccccn2)sc1C(=O)Nc1ccc(Cl)c(Cl)c1 | inactive
O=[N+]([O-])c1ccc(C[n+]2cccc3c4ccccc4ccc32)cc1 | 0.398 µM (active)
Cc1cccc(NC(=S)/N=C(\N)Nc2nc(C)c3ccccc3n2)c1 | 12.6 µM (active)
Cc1ccc(S(=O)(=O)N2CCN(C(=O)c3cc(S(=O)(=O)N(C)C)ccc3N3CCCC3)CC2)c(C)c1 | 12.6 µM (active)
